± gives the standard deviation. In all, about 8,200 sequences were measured (“pre-steady-state target cleavage rate”: median about 0.024, highest 2% from about 1.3 on). The sample holds the highest values, similar sequences and a random draw of the others, so the mix is not that of the screen.
Tested on: MIWI (PIWIL1) piRISC loaded with L1MC piRNA (30 nt)
Assay: pre-steady-state target cleavage rate (min^-1); MIWI and MILI are mouse PIWI proteins and EfPiwi is from a freshwater sponge; tags in brackets are library labels; higher = faster piRNA-guided slicing of the target
Settings: guide: L1MC piRNA 5'p-UAACUAAAUACUAUGCAAGCUGUAGGUCCU
Procedure: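 Cleave-'n-Seq: a library of target RNAs (target site embedded in constant flanks, ACAGCATTCCGCGTTAGTGATATCCG... 5' flank; DNA-blocked outside the site) at 0.1 nM was incubated with 1 nM active mouse MILI or MIWI piRISC (synthetic 5'-monophosphorylated piRNA guide) with or without 500 nM mouse GTSF1 at 33 °C for 1 min to 16 h. Uncleaved targets were sequenced and normalised to non-target controls, and the pooled three trials were fitted to a burst-and-steady-state model to give the pre-steady-state cleavage rate (min^-1; k3 is constrained to at most 1e-4). Sequence is the target site only; target names encode pairing extent (gX:gY) and contiguous / 1-mismatch / 2-mismatch / bulge geometry. Fits with R² ≤ 0 are excluded.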

[1] = auxiliary factor: 500 nM mouse GTSF1
[2] = auxiliary factor: none (no GTSF1)

Sequence	pre-steady-state target cleavage rate [1]	pre-steady-state target cleavage rate [2]
UCCUGGAACUGCAUGCAUAGUAUUUAGUUA	0.442 ± 0.035	0.00687 ± 0.0019
UCCUGGAACAGGUUGCAUAGUAUUUAGAAA	0.362 ± 0.043	
UCCUGCUAGAGCUUGCAUACUAUUUAGUUA	0.248 ± 0.03	0.0221 ± 0.0058
UCCUGGAACACCUUGCUUAGUAUUUAGUUA	0.239 ± 0.032	0.00546 ± 0.0019
UCCUGGAUGUGCUUUGCAUAGUAUUUAGUUA	0.251 ± 0.022	0.0142 ± 0.0043
UCCAGCAACAGCUUGCAUAGUAUUUAGUUA	1.19 ± 0.049	0.0797 ± 0.014
UCCUCCUACAGCUUGGCAUAGUAUUUAGUUA	0.831 ± 0.11	0.0114 ± 0.0021
UCCACCUACAGCUUCGAUAGUAUUUAGAAA	0.0807 ± 0.021	
UGCGACCUACAGCUUGCAUAGUAUUUAGUUA	1.41 ± 0.057	0.0975 ± 0.02
UCCUGGAUGUCGAACGUAAGUAUUUAUUA	< 0.0001	< 0.0001
AGGACACUACAGCUUGCAUAGUAUUUAGUUA	1.13 ± 0.083	0.0749 ± 0.011
UCCACCUACAGCUUGCUUAGUAUUUAGAAA	0.226 ± 0.037	
UCGACCUCAGCUUGCAUAGUAUUUAGUUA	1.38 ± 0.056	0.064 ± 0.013
UCGACCUACAGCUUGACAUAGUAUUUAGUUA	0.952 ± 0.072	0.00438 ± 0.0026
UCCUCCUACAGCUUGCAUAGUAUUUAGUUC [g2:g26:cont:t1C]	1.09 ± 0.039	0.0511 ± 0.011
UCGAGCUACAGCUUGCAUAGUAUUUAGUUA	1.41 ± 0.062	0.0832 ± 0.014
AGGACCUACAGCUUGGAUAGUAUUUAGUUA	1.67 ± 0.052	0.0813 ± 0.013
UCGACCUACUGCUUGGAUAGUAUUUAGUUA	1.67 ± 0.068	0.0575 ± 0.0089
UCGACCUACAGCUUGCAUAGUAUUUUAGUUA	1.21 ± 0.053	0.0302 ± 0.0073
UCCACCUACAGCCUGCAUAGUAUUUAGUUA	1.15 ± 0.033	0.0634 ± 0.01
AGGACCUACAGCUGCAUAGUAUUUAGUUA	1.15 ± 0.068	0.0107 ± 0.0029

Sequence	pre-steady-state target cleavage rate [1]	pre-steady-state target cleavage rate [2]
UCCACCUACUGCUUGCAUAGUAUUUAGUUA	0.697 ± 0.027	0.0467 ± 0.0067
UGGACGAUCAGCUUGCAUAGUAUUUAGUUA	1.47 ± 0.071	0.0852 ± 0.016
AGGACCUAGUGCUUGCAUAGUAUUUAGUAA	0.457 ± 0.051	0.0314 ± 0.0063
UCCACCUAUCAGCUUGCAUAGUAUUUAGUUA	1.01 ± 0.037	0.0531 ± 0.011
UCCUGGAGCAGCUUGCAUAGUAUUUAGUUA	1.13 ± 0.044	0.0692 ± 0.013
UCGACGAUCAGCUUGCAUAGUAUUUAGUAA	1.05 ± 0.063	0.048 ± 0.011
AGGACGAUCAGCUUGCAUAGUAUUUAGUUA	1.43 ± 0.068	0.0865 ± 0.016
UCCUGGUACACCUAGCAUAGUAUUUAGUUA	0.278 ± 0.063	0.00414 ± 0.0028
UCCUGGAUCAGCUUGCAUAGUAUUUAGUUC [g2:g22:cont:t1C]	1.14 ± 0.052	0.0609 ± 0.012
UCCUCCUACAGCUUGCAUAGAAAUUAGUUA	0.169 ± 0.019	0.00268 ± 0.0024
UCCUGGAUCAGCUUGCAUAGUAUUAUGUAA	0.0189 ± 0.0065	0.00377 ± 0.0026
UCGACCAACAGCAUGCAUAGUAUUUAGUUA	1.33 ± 0.037	0.033 ± 0.0067
UGGACCUACUGCUUGCAUUGUAUUUAGUUA	0.868 ± 0.041	0.0358 ± 0.009
AGGACCUACAGGUUCCAUAGUAUUUAGUUA	0.659 ± 0.17	
UCCUGGUACACCUUGCAUAGUUUUUAGUUA	0.0764 ± 0.027	0.0132 ± 0.0038
UCCACCUACAGCUUGCAUAGUACUUUAGUUA	0.447 ± 0.035	0.00964 ± 0.0027
AGCAGCUACAGCUUGCAUAGUAUUUAGUUA	1.37 ± 0.067	0.079 ± 0.016
UCCUCCUACAGCUUGCAUGGUAUUUAGUUA	1.66 ± 0.078	0.0582 ± 0.011
UCCUCCAACAGCUUGCAUAGUAUUUAGAUA	0.491 ± 0.042	0.0201 ± 0.0048
UCGACCUUCAGCUUCCAUAGUAUUUAGUUA	0.0473 ± 0.011	0.00293 ± 0.0014
UCCUGGUACAGCUUGCAUAGUGAUUUAGUUA	0.0476 ± 0.011	0.00639 ± 0.0029

Sequence	pre-steady-state target cleavage rate [1]	pre-steady-state target cleavage rate [2]
UGGACCUACACGAUGCAUAGUAUUUAGAAA	0.122 ± 0.016	
UCCUGGAUGAGCUUGCAUAGUUUUUUGUUA	0.0806 ± 0.014	0.0177 ± 0.0048
AGGACCUACAGCUUGCAUUGUAUUUAGUUA	0.926 ± 0.04	0.0656 ± 0.015
UCGUCCUUCAGCUUGCAUAGUAUUUAGUUA	1.41 ± 0.038	0.0596 ± 0.01
UCCUGGAACAGCUUGCAUAGUAUUUAAGUUA	0.549 ± 0.034	0.0597 ± 0.014
AGGACCUACAGCAAGCAUAGUAUUUAGUUA	1.2 ± 0.069	0.0105 ± 0.0035
UGCACGUACAGCUUGCAUAGUAUUUAGUUA	1.26 ± 0.045	0.0736 ± 0.01
UCCUGCUACAGCUUGCUUAGUAUUUAGUUA	0.987 ± 0.056	0.0337 ± 0.008
AGGACCUACAGCUUGCUUAGAAUUUAGUUA	0.377 ± 0.04	0.00929 ± 0.0032
UCGACCUACUAGCUUGCAUAGUAUUUAGUUA	0.784 ± 0.042	0.0512 ± 0.01
UCCUGGAACAGCUUGCAUAAGUAUUUAGUUA	0.00489 ± 0.0033	
AGGACCUACAGCUAGCAUAGUAUUUAGAAA	0.571 ± 0.066	0.00411 ± 0.0025
UCGACCUACAGCUUGCAUAGAUUUUAGUAA	0.124 ± 0.023	
UCGACCUACAGCUUGGAUAGUAUUUAGUUA	1.72 ± 0.055	0.0599 ± 0.01
ACGACCUACAGCAUGCAUAGUAUUUAGUUA	1.43 ± 0.053	0.082 ± 0.021
UCGACCUACUGCUUGCAUAGUAUUUACUUA	0.278 ± 0.017	0.0322 ± 0.0038
UCCUGCUACUGCUUGCUUAGUAUUUAGUUA	0.49 ± 0.039	0.0208 ± 0.003
AGGACCUACAGCUUGCAUAGUUAAUUCAAA	0.786 ± 0.23	
UCCUGGAUGUGCUUGCAAAGUAUUUUGUUA	0.0495 ± 0.008	0.0109 ± 0.0032
